We go through 40 compounds from PubChem BioAssay (NCI).

About 79,000 compounds went through this panel and 15% of them were active in at least one assay; those are over-represented in the sample as a whole. Values without a mark were called inactive. The source made the active and inactive calls. Cut-off read from the data, not from the text of the source: active = growth inhibition above about 70%; inactive = the rest.

The nature of this assay: NCI Yeast Anticancer Drug Screen. Data for the mec2-1 strain (AID 157). As to conditions: S. cerevisiae mec2-1 strain, at 50.0 µM, hits give high values. The essentials: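 Each compound was tested on mec2-1 yeast, a strain altered in DNA damage repair or cell cycle control. Growth inhibition is reported relative to vehicle.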
As for `CC(NC(=O)C(=O)c1ccccc1)c1ccccc1` (stereo not given), the growth inhibition is -2.95%.

Regarding `CC12CC3C(CC1O2)C3(C)C` (stereo not given), the growth inhibition was -19.6%.

In the case of `CCOC(=O)c1ccc(N=C(N)N)cc1`, the growth inhibition is 9.85%.

For `C=C1C2CCC3(CCC4C5(C)CCCC4(CN(C(C)=O)C5)C3C2)C1O` (stereo not given), the growth inhibition was -5.1%.

`CC(=O)NNc1nc(C)c(C(/C=C/c2ccccc2O)=N/N=C(N)N)s1`: the growth inhibition is -19.4%.

Consider `CCCCC(=O)C(CC)(c1ccccc1)N(C)C` (stereo not given), for which the growth inhibition is -31.1%.

On to `c1ccc2c(c1)ccc1c2c[n+](CCCCCCCC[n+]2cc3c4ccccc4ccc3c3ccccc32)c2ccccc12`, for which the growth inhibition was 92.2% (active).

With `NC(CCC(F)(F)F)C(=O)O` (stereo not given), the growth inhibition is -7.95%.

As to `C/C(CC(O)(C(F)(F)Cl)C(F)(F)Cl)=N\Nc1ccccc1`, the growth inhibition was 15.1%.

Take `Cc1cc(Br)c[nH]c1=O`: the growth inhibition is -7.7%.

As for `CN1CC2=C(NC(=S)NC2c2ccccc2Cl)/C(=C/c2ccccc2Cl)C1` (stereo not given), the growth inhibition is 13.2%.

For the compound `CCC(=O)c1c(O)cc(O)cc1O`, the growth inhibition is -15.6%.

As to `CCCCOC(OCCCC)C(OCCCC)OCCCC`, the growth inhibition is 8.2%.

As to `CC(C)C1CCC2(C)C(CCC3C4(C)CCCC32OC4)C1` (stereo not given), the growth inhibition was 1.35%.

As to `CC(OC(C)C(N)=O)C(N)=O` (stereo not given), the growth inhibition is 0.55%.

With `CCC1c2ccccc2[C@H]2C(c3ccccc3)=NN(c3ccccc3)[C@H]2N1CC` (stereo not given in full), the growth inhibition is -5.05%.

For `Cc1ccccc1Nc1nc2ccccc2nc1NS(=O)(=O)c1ccccc1`, the growth inhibition was 0%.

`COc1ccc(S(=O)(=O)N/N=C/C(=O)OCOC(=O)C(C)(C)C)cc1`: the growth inhibition was -11.8%.

`O=C(Cn1c2c(c3ccccc31)CCCC2)N1CCCC1`: the growth inhibition is -39.9%.

As for `O=[N+]([O-])c1cc(Br)ccc1N1CCCCC1`, the growth inhibition was -3.55%.

As to `COCc1cc(=O)c(OC)cn1CCO`, the growth inhibition was -17.9%.

Take `CCn1c(C)cc(=NC(=O)c2ccccc2O)n1-c1ccccc1`: the growth inhibition is 9.8%.

For the compound `CC(C)c1ccc(O)c(Cc2cc(C(C)C)cc(Cc3cc(C(C)C)ccc3O)c2O)c1`, the growth inhibition is -3.2%.

For `O=C(CBr)OCCC1CCCCC1`, the growth inhibition was 4.7%.

As for `C=CCOC(=O)C1CC=CCC1C(=O)OCC=C` (stereo not given), the growth inhibition is -26.9%.

Regarding `CC(=O)Nc1ccc(Sc2ccc(NC(C)=O)cc2O)c(O)c1`, the growth inhibition is 17%.

`CC1(C)OC2C(C3N(c4ccccc4)CCN3c3ccccc3)OC(n3ccc(=O)[nH]c3=O)C2O1` (stereo not given): the growth inhibition was -5.85%.

As for `CCOC(=O)CCCN1CCC=C(C#N)C1`, the growth inhibition is -2.2%.

As to `COC(=O)C(Cc1nc2ccccc2[nH]c1=O)C(NO)C(=O)Nc1c(Cl)cc([N+](=O)[O-])cc1Cl` (stereo not given), the growth inhibition is -7.4%.

Consider `CC12CC(=O)OC(Cc3ccccc31)O2` (stereo not given), for which the growth inhibition was -27.1%.

In the case of `CC(C)CCC[C@@H](C)[C@H]1CC[C@H]2[C@@H]3CC[C@H]4OC(=O)CC[C@]4(C)[C@H]3CC[C@]12C`, the growth inhibition was -33.9%.

Consider `Cn1ccc(=O)c2ccccc21`, for which the growth inhibition was -1%.

Take `COc1c(C)c2c(c(C)c1Cl)Oc1c(C=O)c(O)c(Cl)c(C)c1C(=O)O2`: the growth inhibition was 25.4%.

For the compound `CN1N=C(c2ccccc2)C(C(c2ccccc2[N+](=O)[O-])C2C(=O)N(C)N=C2c2ccccc2)C1=O` (stereo not given), the growth inhibition is 34.6%.

Take `CNC(=O)CCC(NC(=O)OC(C)(C)C)C(=O)NC(Cc1ccc(NC(=O)CCCCC(C)=O)cc1)C(=O)NCC(=O)NC` (stereo not given): the growth inhibition is 13.9%.

Take `CC1(C(=O)Sc2ccccc2)OC1(C)c1ccccc1` (stereo not given): the growth inhibition is 7.65%.

For the compound `O=P(NC1CCCCC1)(NC1CCCCC1)NC1CCCCC1`, the growth inhibition is -1.75%.

With `N#Cc1cc(N2CCCCC2)ccc1[N+](=O)[O-]`, the growth inhibition was -8.35%.

In the case of `O=C1CSc2ccncc2N1`, the growth inhibition was 2.9%.

Consider `COc1ccc2nc3ccccc3c(NCCCN(C)C)c2c1[N+](=O)[O-]`, for which the growth inhibition is -19.6%.
